HEK293 tox = qHTS of GLP-1 Receptor Inverse Agonists: Cytotox Screen; Potency, µM (series often up to 38.3 µM), without a hit: at the top dose activity change, negative = inhibition, hits mostly inhibitors; actives 0.13% (n = 410,000); AID 624418, 2012; HEK293 cAMP-luciferase reporter cells, luminescence, 24 h;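 note: loss of luciferase light is scored as toxicity; potency is the fitted concentration of half-maximal effect; % is set by controls: 0 for no effect and ±100 for the full control effect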
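Cells in DMEM/10% Nu serum/1% pen-strep, 1536-well format. Pre-incubated 12 h, dosed with 23 nL compound, incubated a further 24 h. Luciferase detection, 12 min at room temp, luminescence.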
miR-21 reporter = qHTS Assay for Modulators of miRNAs and/orActivators of miR-21; HeLa miR-21 FLuc reporter, luciferase, 48 h; Potency, µM (titrated, usually from 38.3 µM), for inactives: at the highest dose activity change, positive = activation, hits mostly activators; 340,000 tested, under 10 active;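 note: % of control where 0% means no effect; miR-21 action dims this reporter so a rising signal means less miR-21 action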
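Luminescence from a firefly luciferase reporter carrying a miR-21 binding site downstream, stably expressed under a CMV promoter in HeLa cells that make miR-21 endogenously, reports miRNA modulation after 48 h compound exposure up to approximately 40uM final.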
PTHR1 agonist = qHTS for PTHR1 Agonists: Primary Screen; Parathyroid hormone/parathyroid hormone-related peptide receptor (Homo sapiens), Q03431; HEK293 GP2 PTHR1 cells, GloSensor cAMP luminescence, 1 h; Potency, µM (titrated, usually from 115 µM), for the others: top-dose activation, actives largely listed as activators; actives 0.075% (n = 410,000); note: potency is the fitted concentration of half-maximal effect; nearly all actives have a fitted effect of over 55% in size
Target sequence (Q03431 whole entry, looked up): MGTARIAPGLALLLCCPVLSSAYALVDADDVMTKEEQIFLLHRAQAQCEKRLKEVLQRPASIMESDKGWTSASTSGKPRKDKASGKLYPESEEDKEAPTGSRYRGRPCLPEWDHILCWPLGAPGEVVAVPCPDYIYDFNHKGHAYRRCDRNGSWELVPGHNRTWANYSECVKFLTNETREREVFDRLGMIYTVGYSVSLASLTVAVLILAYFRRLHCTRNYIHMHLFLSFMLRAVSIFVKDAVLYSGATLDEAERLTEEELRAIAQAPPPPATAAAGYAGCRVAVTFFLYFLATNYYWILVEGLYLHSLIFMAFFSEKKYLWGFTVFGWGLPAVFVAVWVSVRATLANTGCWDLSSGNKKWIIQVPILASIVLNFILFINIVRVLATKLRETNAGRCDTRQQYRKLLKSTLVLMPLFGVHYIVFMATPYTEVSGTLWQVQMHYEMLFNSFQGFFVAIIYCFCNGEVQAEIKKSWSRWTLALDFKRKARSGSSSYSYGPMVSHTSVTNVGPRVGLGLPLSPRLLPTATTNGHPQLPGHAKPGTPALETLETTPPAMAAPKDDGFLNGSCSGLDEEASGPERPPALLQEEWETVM
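HEK-293-derived GP2 cells expressing PTHR1 and a GloSensor cAMP reporter, 3,000/well, plated overnight, given luciferin plus IBMX (each 0.5 mM as added) for 1 h at 37 °C, then compound for 1 h at 37 °C. Luminescence was read after 15 min at room temperature.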
GLP1R inv ag = qHTS of GLP-1 Receptor Inverse Agonists (Inhibition Mode); Potency, µM (top dose mostly 38.3 µM), inactives show at the top dose activity change, negative = inhibition, usual class: inhibitors; Glucagon-like peptide 1 receptor (Homo sapiens), P43220; HEK293 GLP-1R CRE-luciferase, luminescence, 24 h; GLP-1R form is constitutively active; AID 624417, 2012; actives 1.6% (n = 410,000); note: potency is the fitted concentration of half-maximal effect; % is set by controls: 0 for no effect and ±100 for the full control effect; nearly all actives have a fitted effect of over 55% in size
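HEK293 cells stably co-expressing constitutively active GLP-1R and a cAMP-responsive luciferase reporter were seeded in DMEM with 10% Nu serum, given compounds after 12 h, and incubated 24 h at 37 deg C. Luminescence was then read.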
GLP1R ag = qHTS of GLP-1 Receptor Agonists | Glucagon-like peptide 1 receptor (Homo sapiens), P43220 | actives 0.007% (n = 380,000) | HEK293 GLP-1R CRE-luciferase, luminescence, 4-6 h; cells express a hypersensitive GLP-1R form | Potency, µM (highest dose often 45.6 µM), without a hit: at the highest dose activation, most hits filed as activators | AID 624172, 2012; note: potency is the fitted concentration of half-maximal effect; % of control where 0% means no effect
Pin1 inh = qHTS Assay to Find Inhibitors of Pin1; Pin1 FP peptide displacement, HiFluor488, 10 min; actives 0.009% (n = 390,000); Peptidyl-prolyl cis-trans isomerase NIMA-interacting 1 (Homo sapiens), Q13526; Potency, µM (series often up to 115 µM), without a hit: at the top dose activity, negative = inhibition, hits mostly inhibitors; active = well fitted inhibition curve with a large enough effect in the polarisation, with a control signal flat, not every such curve was filed as active; inconclusive = small, poorly fitted or top-dose-only effect, or effect the other way, or a change in a side signal; inactive = no such curve, though single readings can be large or run the other way; the % refers to the polarisation; note: potency is the fitted concentration of half-maximal effect; % is set by controls: 0 for no effect and ±100 for the full control effect
Target sequence (Q13526 whole entry, looked up): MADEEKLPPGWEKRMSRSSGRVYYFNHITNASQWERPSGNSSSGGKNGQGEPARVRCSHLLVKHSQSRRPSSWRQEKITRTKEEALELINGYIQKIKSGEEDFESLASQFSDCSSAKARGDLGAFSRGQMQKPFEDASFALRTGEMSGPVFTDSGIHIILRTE
Active calls of the source: *; i = inactive; ? = inconclusive; · = no result shown; [ ] = dose if it differs, or a comment. An excerpt weighted towards active compounds, which were near 1.7% of everything screened. Unless noted, calls come from the whole dose curve; as a rule, active = well fitted curve in the direction sought with a large enough effect; inconclusive = small, poorly fitted or top-dose-only effect, or another doubt; inactive = no such curve, though single readings can be large; an effect the other way counts as inactive or inconclusive.

SMILES	HEK293 tox	miR-21 reporter	PTHR1 agonist	GLP1R inv ag	GLP1R ag	Pin1 inh
C=C1C(=O)OC2CC1C(O)CC(C)=CCCC(C)=CC(O)CC2C (stereo not drawn)	?	·	-25.5%	2.24µM*	-11.5%	3.7%
CCCCCN1C(=O)c2cc(OC)ccc2[C@@]2(C(=O)OCC)Cc3cc(OC)ccc3[C@@H]12	?	·	-52.3%	7.08µM*	-13.3%	·
CC[C@@H](C(=O)[C@@H](C)[C@@H](O)[C@H](C)[C@@H]1O[C@@H]([C@@H](CC)C(=O)O)CC[C@@H]1C)[C@H]1O[C@]2(C=C[C@@H](O)[C@]3(CC[C@@](C)([C@H]4CC[C@](O)(CC)[C@H](C)O4)O3)O2)[C@H](C)C[C@@H]1C	3.98µM*	·	-47.4%	?	-15.5%	2.8%
CCC(C)NCCOCCOc1ccc(Cl)c2ccccc12 (stereo not drawn)	?	?	-15.7%	1.58µM*	-1.8%	-0.2%
COc1ccc(C(=O)C(CN2CCOCC2)c2ccccc2)cc1F (stereo not drawn)	?	?	-59.6%	-4.0%	-35.1%	-5.1%
CCNC(C)Cc1ccc2c(c1)OCO2 (stereo not drawn)	·	·	·	·	10.1%[110 µM]	·
Cc1ccc(C)c(S(=O)(=O)c2nnn3c2nc(N2CCN(C)CC2)c2sccc23)c1	-5.0%	?	6.5%	35.3%	·	0.3%
CCN(CC)C(=O)c1ccc(NC(=O)c2cccc(C(F)(F)F)c2)cc1	-3.6%	-13.0%	i	?	-2.1%	-4.2%
Cc1ccc(S(=O)(=O)N(CC(=O)NCCSc2ccc(Cl)cc2)c2ccccc2C)cc1	-2.6%	?	i	11.2µM*	·	66.0%
Cc1cc(Nc2cccc(C(F)(F)F)c2)nc2ccc(NC(=O)c3cccnc3)cc12	?	?	i	3.98µM*	·	-0.2%
CCc1nn2c(=O)c(C)c(N3CCNCC3)nc2s1	·	·	·	·	·	0.7%
Nc1nc2ncccn2c1-c1ccc(C(F)(F)F)cc1	214.1%	·	-6.8%	11.2%	·	·
COc1cc([C@@H]2c3cc4c(c(O)c3C[C@H]3COC(=O)[C@@H]32)OCO4)cc(OC)c1OC	·	·	·	·	·	2.2%
CN(C(=O)Oc1ccc(C(=O)c2ccc(Cl)cc2)cc1)c1ccccc1	-4.5%	-5.5%	-29.8%	10µM*	1.3%	-4.8%
CC(O)CN1CCN(CC(=O)[O-])CCN(CC(=O)[O-])CCN(CC(=O)[O-])CC1.[Gd+3] (stereo not drawn)	·	·	·	·	0.8%	·
Cc1ccc(NCc2cccn2-c2nnc(N3CCC(C(=O)NCc4ccc(OC(C)C)cc4)CC3)s2)cc1	-15.9%	26.4%	-25.2%	10µM*	·	15.7%
Cc1oc2ccc(O)c(CN3CCCCCC3)c2c1C(=O)Nc1cccc(Cl)c1C	-2.2%	?	?	0.1%	·	7.4%
CC(C)=CCc1c(O)cc2c(c1O)C(=O)CC(c1ccc(O)cc1)O2 (stereo not drawn)	-7.3%	-10.4%	-10.2%	12.6µM*	7.4%	-8.9%
CCN(CC)S(=O)(=O)c1ccc(C)c(NCC(=O)Nc2ccc(C#N)c(Cl)c2)c1	-26.2%	?	-31.5%	5.62µM*	1.7%	11.5%
CN1CCN(c2ccc(Nc3ccnc4cc(Cl)ccc34)cc2)CC1	3.55µM*	8.0%	0.6%	2µM*	-2.1%	5.2%
O=C(NC(=O)c1c(F)cccc1F)Nc1cc(Cl)c(F)c(Cl)c1F	-1.3%	3.4%	i	0.7%	-3.0%	-0.3%
O=C1C=CC2C3C(=O)N(c4ccccc4)C(=O)C3C1N2Cc1ccccc1 (stereo not drawn)	10µM*	·	-43.5%	?	-17.8%	15.6%
COc1cccc(C(=O)Oc2c(Sc3ccc(C)cc3)c(C)nn2C(C)(C)C)c1OC	?	?	-87.5%	3.16µM*	·	-2.1%
Cc1cccc(Cn2c(C)c(C)c3cc(C(=O)NCc4ccco4)ccc32)c1	?	12.4%	i	?	·	26.1%
CN1C(=O)c2ccccc2Sc2ccc(NC(=O)N3CCN(c4ccccc4)CC3)cc21	-20.2%	-5.1%	-94.4%	?	·	3.1%
SMILES	HEK293 tox	miR-21 reporter	PTHR1 agonist	GLP1R inv ag	GLP1R ag	Pin1 inh
CCOC(=O)c1c(C=O)c2ccccc2n1Cc1ccccc1	-5.2%	3.6%	-20.7%	10µM*	24.6%	-1.0%
CC(=O)N1CCN(CC(=O)Nc2ccc(C#N)c(Cl)c2)CC1	-6.5%	0.4%	i	20.7%	-4.3%	-0.5%
CC(C)c1cccc(C(C)C)c1OC(=O)NC(=O)c1c(F)cccc1F	11.2%	1.3%	-6.6%	8.91µM*	-2.6%	-3.3%
Cc1nn(Cc2ccccc2)c(C)c1C(=O)OCC(=O)NCc1ccco1	-10.5%	-11.6%	-21.4%[57.5 µM]	0.8%	-0.1%	2.7%
Cc1nc(C(F)(F)F)c(C(=O)N/N=C(\N)c2ccccn2)s1	?	25.5%	i	?	5.9%	-9.9%
CCn1cc2nc(SCc3cccc(C(F)(F)F)c3)n(Cc3ccc(OC)cc3)c(=O)c2n1	-6.3%	12.0%	i	?	·	?
CCOc1cc(CNC(C)(C)CO)cc(Br)c1OCc1ccc(Cl)cc1Cl	?	?	i	5.01µM*	-16.0%	4.6%
CCN1CCN(c2ncc(C(=O)Nc3cc(Cl)ccc3OC)c3ccccc23)CC1	?	2.3%	i	1.78µM*	1.8%	2.5%
COc1cccc(C2CC3C(=O)C=CC2N3Cc2ccccc2)c1 (stereo not drawn)	-22.4%	-0.5%	-96.1%	?	10.5%	?
O=C(Nc1ccc(OC(F)(F)F)cc1)C1CCN(S(=O)(=O)c2cccs2)CC1	-26.0%	?	-91.3%	5.01µM*	·	?
COc1cc2c(cc1OC)CN(c1ccc([N+](=O)[O-])c(C(F)(F)F)c1)CC2	10µM*	?	-35.6%	7.94µM*	-6.5%	12.4%
COc1ccc(CNCCc2c[nH]c3ccccc23)c(OC)c1OC	-14.8%	1.7%	-21.9%	?	4.9%	-0.1%
CC(C)(O)C(=O)Nc1ccc([N+](=O)[O-])c(C(F)(F)F)c1	-0.3%	·	-23.2%	-22.8%	13.4%	-3.2%
CCOc1cc(CNCCc2c[nH]c3ccccc23)cc(Cl)c1OC	?	-0.1%	-24.1%	11.2µM*	2.3%	0.0%

Compound activity from PubChem BioAssay.
